This is an account of results in PubChem BioAssay AID1259415 (National Center for Advancing Translational Sciences (NCATS), 2018).

In all, about 410,000 compounds went through this assay and about 18,000 (4.4%) were called active. About 7% were inconclusive and are not listed. What follows is part of a selection rich in actives, with near analogues and random picks from the rest. A number with no mark means an inactive call. Rule as the data show it: active = activity change below about -60%; inconclusive = no clear call, values can overlap the other calls; inactive = above about -39%.
% is scaled to controls: 0 for no effect and ±100 for the full control effect.

A short description of the assay: qHTS Assay for inhibitors of the human cytomegalovirus (HCMV). As to conditions: HFF cells, HCMV-luciferase reporter, 72 h; at 57.5 µM; stronger effect = lower value. The gist of the method: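 Two-dose cell screen: HFF monolayers treated with compounds and infected with luciferase-expressing HCMV at 1 PFU/cell, 72 h at 37C, then lysed for luciferase measurement.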
Turning to `CCOc1cccc2c1N[C@@H](c1ccc(C(=O)O)cc1)[C@H]1CC=C[C@@H]21`, the activity change, negative = inhibition was -5.85%.

For the molecule `CC(=O)NC(c1cccs1)c1cc(Br)c2cccnc2c1O` (stereo not drawn), the activity change, negative = inhibition was -100% (active). In the case of `COc1ccc(NC(=O)CSC2=Nc3ccccc3C3=NC(CC(=O)NCc4ccccc4OC)C(=O)N23)cc1Cl` (stereo not drawn) it was 17.7%; in that of `CC1CCN(S(=O)(=O)c2ccc3c(c2)N(CC(=O)NCc2ccccc2Cl)C(=O)CO3)CC1`, 15.7%. In the case of `O=C(c1ccc(Cl)cc1)c1ccc(OCC(O)CN2CCCCC2)cc1` (stereo not drawn) it was -63.1% (active); in that of `CCc1cccc(NC(=O)CN(c2ccc(C)c(C)c2)S(=O)(=O)c2ccsc2C(=O)OC)c1`, 7.64%. In the case of `CC1(c2cccc([N+](=O)[O-])c2)CC(C)(C)N(C(=O)c2ccccc2)c2ccccc21` (stereo not drawn) it was -23.1%.

As for `Cc1ccc(C(=O)Nc2nc(N)n(-c3ccccc3)n2)cc1`, the activity change, negative = inhibition was 68.4%. The figure for `CC(C)c1ccc(-c2noc(C3CCCN(S(C)(=O)=O)C3)n2)cc1` (stereo not drawn) is -15.2%; for `O=C(COc1ccccc1F)OCc1cc(=O)n2nc(C3CCCCC3)sc2n1` it is 11.6%. On to `O=C(CCc1nc2sc3c(c2c(=O)[nH]1)CCCC3)NCC(=O)Nc1ccccc1Br`, for which the activity change, negative = inhibition was -4.74%. On to `COc1cccc(OCCn2c(-c3ccc(Br)cc3)nc3ccccc3c2=O)c1`, for which the activity change, negative = inhibition is 43%.

For `O=C(Nn1cc(C(=O)N2CCN(c3ccccc3F)CC2)c2ccccc2c1=O)c1cnccn1`, the activity change, negative = inhibition was 43.2%. The figure for `CCCCN=C(N)/C(C(=O)OCC)=C(\O)c1ccc(OC)cc1` is -26.4%; for `O=C(NN1C(=O)C2C3C=CC(C4CC34)C2C1=O)c1ccc(Cl)cc1` (stereo not drawn) it is 11.6%. The figure for `COc1ccc(C)cc1N(CC(=O)NC(C)c1ccccc1)S(C)(=O)=O` (stereo not drawn) is -5.84%; for `COc1cc(C(=O)NCCS(=O)(=O)N2CCN(c3ccccc3)CC2)cc(OC)c1OC` it is 38.7%. In the case of `CCOc1ccc(-c2cc(C)[n+](CCN(CC)CC)c(-c3ccc(OCC)cc3)c2)cc1` it was -97.6% (active). On to `NS(=O)(=O)c1ccc(NC(=O)COC(=O)C2(c3ccc(F)cc3)CCCC2)cc1`, for which the activity change, negative = inhibition is -61.5% (active). The figure for `Cc1cc(Cl)c(S(=O)(=O)NCCC(=O)O)cc1OCC(N)=O` is 8.87%; for `Cc1ccccc1OCc1ccc(-c2nc(C#N)c(N3CCCCC3)o2)o1` it is -23.6%.

For `Cc1cc(C)cc(NS(=O)(=O)c2ccc3[nH]cc(C(=O)N4CCCCC4)c(=O)c3c2)c1`, the activity change, negative = inhibition was 1.5%. The figure for `CCCCCC1CCC(c2nnc(SCC(C)=O)o2)CC1` (stereo not drawn) is -99.8% (active); for `Cc1ccccc1-n1c(C)cc(/C=N/NC(=O)c2ccc(CN3CCOCC3)cc2)c1C` it is -25.2%. In the case of `COc1ccc(-c2csc(Nc3ccc(O)cc3)n2)cc1` it was -72.3% (active); in that of `O=C(NCc1ccc(Cl)cc1)C1CCN(S(=O)(=O)c2cccs2)CC1`, -33.3%. The figure for `COc1cc(C(=O)Nc2cc(C(F)(F)F)ccc2N2CCOCC2)ccc1O` is 37.5%.

Turning to `Cc1cccc(NC(=O)c2ccc(COc3ccccc3[N+](=O)[O-])o2)n1`, the activity change, negative = inhibition is -4.62%. For the molecule `Fc1ccccc1CCNc1nnnn1-c1ccccc1`, the activity change, negative = inhibition was -28.9%. In the case of `COc1cccc(-c2nc3ccc(N4CCN(C)CC4)cc3[nH]2)c1` it was -68.2% (active); in that of `O=C(CCc1ccc(S(=O)(=O)N2CCOCC2)cc1)Nc1ccc2ccccc2c1`, -9.83%; in that of `Cc1ccc(OCC(=O)Nc2cccc3c2CCCC3)cc1C`, -12.3%.

For `Cc1ccc2nc(-c3ccc(C)c(NC(=O)Cc4ccccc4)c3)oc2c1`, the activity change, negative = inhibition was 38%. In the case of `CCn1c(CSCc2c(Cl)cccc2Cl)n[nH]c1=S` it was -67.6% (active); in that of `O=S(=O)(NCCS(=O)(=O)N1CCN(c2ccccc2)CC1)c1ccc(Cl)cc1`, -35.4%. With `CCOC(=O)c1[nH]c(C)c(CCC(=O)NCc2ccccc2C)c1C`, the activity change, negative = inhibition is -16.4%. The figure for `Cc1nnc(SCC(=O)N(C(C)C)C(C)C)nc1C` is -39.9%; for `CC1=CC(=Cc2sc3ccccc3[n+]2C)C=C(C)O1` it is -100% (active); for `CCn1cc(NC(=O)Nc2ccc(OC)c(OC)c2)c(C(N)=O)n1` it is -11.8%. The figure for `COc1cc(OC)c(OC)cc1/C=C/c1nc2ccccc2c(=O)n1-c1ccc(Br)c(C)c1` is 3.49%; for `O=C(Nc1nccs1)c1cc(S(=O)(=O)N2CCOCC2)c(Cl)cc1Cl` it is 32.2%; for `CCOc1ccccc1CNC(=O)c1cnc2c(-c3ccc(OCC)c(OCC)c3)c(C)nn2c1C` it is -3.31%.

As to `O=C(CN1CCN(Cc2ccc(Cl)cc2)C1=O)NCc1ccc(F)cc1`, the activity change, negative = inhibition was -24.9%. In the case of `Cc1ccc(C(=O)OCC(=O)Nc2ccc(Cl)cn2)cc1S(=O)(=O)N1CCOCC1` it was -11.7%; in that of `CCOC(=O)CC1(NC(=O)c2cc(COc3cncc(Cl)c3)on2)CCCCC1`, -73.4% (active).

Turning to `CC1CC(C)CN(S(=O)(=O)c2cccc(C(=O)N3C(=O)c4cccc(N)c4C3=O)c2)C1` (stereo not drawn), the activity change, negative = inhibition was 4.25%. The figure for `CCC(=O)N1N=C(c2ccc(OC)cc2)CC1c1cn(-c2ccccc2)nc1-c1cccs1` (stereo not drawn) is -16.7%; for `O=C(/C(=C/c1cccc(Cl)c1)c1nc2ccccc2[nH]1)c1ccccc1` it is -99.6% (active).
